# Source: PubChem
# In the library only some 3.9% were active in any assay of this set; here they are far more common.
# Wnt bcat act: activates Wnt/beta-catenin signaling in a reporter cell assay. activator, plate reader. activation, % at 9.35 µM. 1.2% of 300,000 active. AID 743398; in the data active means activation above about 30%, passing the limit was not always enough; inconclusive means no clear call, values can overlap the other calls;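 further: 0% = neutral control wells and 100% = positive control wells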
# HSF1 inhib: HSF1 inhibition. NIH3T3-HGL HSE-luciferase, MG132-induced, luminescence 8 h; stronger effect = lower value. activity change, negative = inhibition, % at 7.5 µM (by protocol). 0.77% of 300,000 active. AID 2098;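 active means more than half of replicate wells show activity change below -50%, luminescence cut by over half; inconclusive means some wells, but at most half, below -50%; inactive means no replicate well below -50%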;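 further: luciferase reports HSF-1 transcriptional activity via heat shock element; 0% = median of DMSO wells and -100% = zero luminescence signal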
# esBAF inh: blocks esBAF chromatin remodeling in mouse ES cells; Bmi1-luciferase knock-in reporter, 24 h; 100% = twice the neutral-well signal; reporter increase, % at 12.5 µM; 2% of 350,000 active; in the data active means activation above about 40%; inconclusive means no clear call, values can overlap the other calls;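 further: 0% = median of the plate's neutral control wells and 100% = double that signal; a rise in the Bmi1 reporter signal indicates esBAF inhibition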
# HSF-1 act: increases HSF-1 driven luciferase reporter signal | NIH3T3-HGL HSF-1 luciferase reporter, MG132, 8 h; 100% = twice DMSO control signal | activation, % at 9 µM | 1.7% of 300,000 active;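 active means mean replicate activation of at least 50% with a set share of replicates each reaching 50%; inconclusive means only one of those two conditions met; inactive means mean below 50% and too few replicates reaching it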;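 further: 0% = median of the neutral control wells and 100% = twice that signal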
# MITF act: MITF TRPM1 promoter activation in melanoma cells; SK-MEL-5 TRPM1-promoter luciferase, 24 h; % of positive control, neutral wells = 0; activation, % at 12.5 µM; 0.75% of 300,000 active; AID 588334;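 active means mean activation of at least 80% with every replicate also reaching 80%; inconclusive means mean reaches 80% but some replicate falls short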;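 further: 0% = neutral control wells and 100% = parthenolide positive control wells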
# * hit, by the source's call; ? = inconclusive; · = no result given.
SMILES,Wnt bcat act,HSF1 inhib,esBAF inh,HSF-1 act,MITF act
COc1ccc(NC(=O)Nc2ccc3c(c2)C(=O)N([C@H](C)CO)C[C@H](C)[C@@H](CN(C)S(=O)(=O)c2ccc(C)cc2)O3)cc1,·,·,3.1,·,·
Cc1ccc(C(=O)Nc2ccc(NC(=O)c3ccco3)c(C)c2)cc1,12.6,9.9,28.1,30.5,91.4*
C[C@H]1CN([C@@H](C)CO)C(=O)Cc2cc(NC(=O)c3ccncc3)ccc2O[C@H]1CN(C)C(=O)Nc1ccc(C(F)(F)F)cc1,·,·,-3.9,·,·
COc1ccc(NC(=O)Nc2ccc3c(c2)C(=O)N([C@@H](C)CO)C[C@@H](C)[C@@H](CN(C)CC2CC2)OCCCC[C@@H](C)O3)cc1,·,·,2.4,·,·
Nc1ccc(C(=O)Nc2nc3ccccc3s2)cc1,35.3*,33.3,-16.8,57.2*,6.9
COc1cccc(Nc2nc(-c3sc(NC(=O)c4ccccc4)nc3C)cs2)c1,1.9,8.8,51.6*,7.5,-16.5
Oc1c(Br)cc(Br)cc1C=Nc1ccc2c(c1)OCCO2,-2.2,-79.3*,·,-79.6,-32.0
CCOc1ccc(N=C(NN)c2ccc3ccccc3n2)cc1,·,-81.6*,·,-83.6,-8.9
Cc1cc(=O)oc2c(C)c(OC(C)C(=O)NCC(O)c3ccccc3)ccc12 (stereo unspecified),1.2,15.2,-2.3,51.3*,?
Clc1ccccc1OCCCOc1cccc2cccnc12,16.7,120.8,55.4*,106.5*,·
O=C(CCl)NC(Cc1ccccc1)c1ccccc1 (stereo unspecified),-1.3,-85.0*,·,-88.1,-28.2
CNC[C@H]1OCCCC[C@@H](C)Oc2ccc(NS(C)(=O)=O)cc2C(=O)N([C@@H](C)CO)C[C@@H]1C,·,·,1.0,·,·
COc1ccc(C#Cc2ccc3c(c2)[C@H]2[C@H](CCN2C(=O)c2cnccn2)[C@H](CO)N3)cc1,·,·,0.9,·,·
O=C(CC(Nc1ccc(F)cc1)C(=O)O)c1ccccc1 (stereo unspecified),·,34.2,48.9*,56.4*,·
CC(C)NC(=O)COc1coc(CN2CCN(c3ccccc3)CC2)cc1=O,-3.4,-52.8*,0.1,-63.4,-2.2
O=C(NCCCn1ccnc1)/C(=C/c1ccc(F)cc1)NC(=O)c1ccccc1,22.4,-11.6,3.0,4.0,·
COc1ccc(NC(=S)c2ccc(N(C)C)cc2)cc1,·,14.7,·,?,75.0
O=C1C=C(c2ccc(C(=O)O)cc2)C[C@@H](c2ccc(F)cc2)C1,14.3,·,45.3*,·,47.9
O=C(NN1C(=O)C2C3c4ccccc4C(c4ccccc43)[C@@H]2C1=O)c1ccccc1 (stereo partly specified),30.3*,-3.4,·,-1.6,-7.2
O=C(CC(=O)Nc1cccc(F)c1)Nc1cccc(F)c1,-0.1,-0.2,-5.7,7.3,·
CCC(=O)N1[C@@H](CO)[C@@H](c2ccccc2)[C@@H]1CN(CC)C(=O)c1ccc(F)cc1,·,·,1.3,·,·
Cc1cccc(N=Nc2cnc(N)s2)c1,34.7*,13.2,·,19.7,67.5
Cc1ccc2oc(C(=O)Nc3ccc(S(=O)(=O)Nc4onc(C)c4C)cc3)c(C)c2c1,0.1,-0.1,59.3*,12.8,4.3
CO[C@H]1CN(C)C(=O)c2ccc(NS(C)(=O)=O)cc2OC[C@H](C)N(CC2CC2)C[C@@H]1C,·,·,0.3,·,·
CCCCN(C(=O)c1ccc([N+](=O)[O-])s1)c1c(N)n(CCCC)c(=O)[nH]c1=O,-1.2,-61.9*,-8.8,-70.4,-24.3
SMILES,Wnt bcat act,HSF1 inhib,esBAF inh,HSF-1 act,MITF act
O=C(Nc1ccccc1F)N1CCc2ccccc2C1,1.3,9.1,65.0*,17.0,56.8
CCC(=O)N(C)C[C@@H]1Oc2cc(C#CCC(C)C)ccc2S(=O)(=O)N([C@H](C)CO)C[C@@H]1C,·,·,-5.1,·,·
Cc1[nH]c2ccccc2c1C(=O)CSC(=S)N(C)C1CCCCC1,-5.1,7.8,·,36.6,-5.5
CCN(C(=O)CSc1ncccc1C(=O)Oc1cccc([N+](=O)[O-])c1)c1cccc(C)c1,-0.5,29.0,-10.0,60.2*,-0.6
COc1ccc(-n2cc(-c3ccccc3)c3c(N4CCOCC4)ncnc32)cc1,-1.9,-30.7,-7.2,-44.8,-10.9
C[C@H](CO)N1C[C@H](C)[C@H](CN(C)S(=O)(=O)c2cccs2)Oc2ncc(-c3cccc(C(F)(F)F)c3)cc2C1=O,·,·,6.0,·,·
Cc1noc(C)c1NC(=O)Nc1ccc2c(c1)C(=O)N([C@H](C)CO)C[C@H](C)[C@H](CN(C)Cc1ccc(Cl)c(Cl)c1)OCCCC[C@H](C)O2,·,·,1.2,·,·
C[C@@H]1CCCCO[C@@H](CN(C)Cc2ccncc2)[C@@H](C)CN([C@@H](C)CO)C(=O)c2cc(NS(=O)(=O)c3ccc(F)cc3)ccc2O1,·,·,1.2,·,·
Cc1c(C#N)c(O)[nH]c(=O)c1N=Nc1ccc(Br)cc1C(=O)O,0.2,-6.2,-3.9,-2.2,-7.2
O=C(Nc1ccc(SC(F)F)cc1)c1ccc2c(=O)n3c(nc2c1)CCC3,20.2,·,87.0*,·,42.5
Cc1ccc2c(c1)COc1c3ccc(C(=O)N4CCCCC4)cc3nn1-2,21.3,21.5,25.7,11.6,?
O=c1cc(-c2ccccc2)oc2ccc(Cl)cc12,47.0*,·,·,·,·
C[C@@H]1CCCCO[C@@H](CN(C)C(=O)Nc2ccc3c(c2)OCO3)[C@H](C)CN([C@@H](C)CO)C(=O)c2cc(NC(=O)Nc3cccc4ccccc34)ccc2O1,·,·,2.8,·,·
O=C(NC(=S)NC1C2CC3CC(C2)CC1C3)c1ccccc1 (stereo unspecified),-3.0,-57.7*,-0.1,-66.0,10.5
S=C(NCc1ccco1)N1CCN(c2cccc(Cl)c2)CC1,-2.3,44.3,·,54.2*,6.7
C[C@@H]1CCCCO[C@@H](CN(C)C(=O)C2CCCCC2)[C@@H](C)CN([C@H](C)CO)C(=O)c2cc(NC(=O)CCCN(C)C)ccc2O1,·,·,3.1,·,·
CN(C)S(=O)(=O)c1cc(NC(=O)[C@H](Cc2ccccc2)N2C(=O)c3ccccc3C2=O)ccc1Cl,31.2*,-0.3,·,32.1,-5.1
COc1ccc(CNC(=O)C[C@H]2C[C@@H]3c4cc(NC(=O)CN(C)C)ccc4O[C@@H]3[C@@H](CO)O2)cc1,·,·,4.0,·,·
COc1cc(-c2c(C#N)c(N)nc(SCc3ccncc3)c2C#N)cc(OC)c1OC,-2.4,-5.8,0.6,-16.3,-8.4
COCC(=O)Nc1ccc2c(c1)C(=O)N(C)C[C@@H](OC)[C@H](C)CN(Cc1ccccc1OC)[C@H](C)CO2,·,·,2.2,·,·
CNc1cc(-c2ccc(CC#N)cc2)ncn1,3.1,·,50.4*,·,·
CCn1c(CNC(C)=O)nnc1SCC(=O)c1ccc(Br)cc1,·,69.6,-3.3,81.6*,-8.9
O=C(Cc1ccccc1)N1C[C@@H]2[C@H](c3ccccc31)[C@@H](CO)N2C(=O)c1cccc(F)c1,·,·,-1.7,·,·
C(=N\n1cnnc1)/c1ccc(OCc2cccc3ccccc23)cc1,·,8.0,·,32.1,35.5
c1cncc(Nc2nc(-c3cccnc3)cs2)c1,·,-1.7,·,-11.9,22.0
SMILES,Wnt bcat act,HSF1 inhib,esBAF inh,HSF-1 act,MITF act
CC(C)(C)c1ccc(C(=O)NCc2ccccc2)cc1,6.6,12.1,·,30.3,88.4*
Cc1cc(C)c(C#N)c(SCC2COc3ccccc3O2)n1 (stereo unspecified),-5.1,7.7,2.4,8.0,-12.4
O=C(CSC(=S)N1CCCCC1)c1ccccc1,·,22.8,-6.9,17.9,16.9
Cn1c(NCc2ccc3occc3c2)nc2cc(-c3cccc(C(F)(F)F)c3)sc2c1=O,-4.0,·,0.3,·,·
Cc1cc2nc(-c3ccc(SCC(=O)Nc4ccc(S(=O)(=O)NC5CC5)cc4)nc3)[nH]c2cc1C,11.8,21.3,·,54.1*,54.9
COc1ccc(NC(=S)NC(=NS(=O)(=O)c2ccc(Cl)cc2)c2ccccc2)cc1,12.9,·,112.9*,·,56.7
CCc1csc(N2[C@H](CO)[C@@H](c3ccc(C4=CCCC4)cc3)[C@@H]2C#N)n1,·,·,0.0,·,·
O=C(C[C@@H]1CC[C@H](NS(=O)(=O)c2ccc(F)cc2)[C@@H](CO)O1)N1CCC(Cc2ccccc2)CC1,·,·,3.6,·,·
O=C(c1ccc(Cl)s1)N1CCc2ccccc21,·,18.6,26.6,28.8,66.9
CNC(=O)COC(=O)c1cc(=O)[nH]c2ccccc12,·,-1.9,0.9,14.7,-7.2
